A selection: hits, their analogues and other compounds. The true share with any hit is near 7.3%.
p53 reactivator = restores transcriptional activity of mutant p53; 0.063% of 320,000 active; Potency, µM (highest dose often 92.2 µM), usual class: activators; H1299 p53-A138V BP100-luciferase reporter, luminescence, 24 h; AID 504706; further: nearly all actives have a fitted effect of over 45% in size
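H1299 (p53-null), stable ts p53-A138V + BP100-Luc; 1000 cells/well, Opti-MEM/10% FBS; cpd 4 pt, 1:5; 24 h, 37 deg C, 5% CO2; detection reagent 10 min RT; luminescence.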
ELG1 genotoxic = genotoxicity induction in ELG1-luciferase HEK293T cells. 1.3% of 330,000 active. Potency, µM (titrated, usually from 46 µM), actives largely listed as activators. HEK293T ELG1-luciferase reporter, luminescence, 16 h; further: nearly all actives have a fitted effect of over 60% in size
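After overnight (16 hr) compound treatment at 37 °C, ELG1-luciferase HEK293T cells were lysed with ONE-Glo; luminescence quantified 30 min later at room temperature.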
Rab9 prom act = activates the Rab9 promoter; Huh7 Rab9 promoter-luciferase reporter, luminescence, 24 h; Potency, µM (top dose mostly 9.22 µM), most hits filed as activators; 2.8% of 320,000 active; AID 485297; further: nearly all actives have a fitted effect of over 60% in size
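Rab9 promoter-driven luciferase in stably transfected Huh7 cells; 1500 cells/well rested 2 h, exposed to compound in DMSO for 24 h at 37 °C, 5% CO2. Luminescence read 10 min after adding luciferase reagent at ambient temperature.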
FLuc counter = counter-screen for miR-21 project: firefly luciferase inhibitors or activators; P08659; purified FLuc, Km substrates, luminescence inhibition; Potency, µM (series often up to 57.5 µM), hits mostly inhibitors; 6.9% of 360,000 active; further: nearly all actives have a fitted effect of over 55% in size
Target sequence (P08659 whole entry, looked up): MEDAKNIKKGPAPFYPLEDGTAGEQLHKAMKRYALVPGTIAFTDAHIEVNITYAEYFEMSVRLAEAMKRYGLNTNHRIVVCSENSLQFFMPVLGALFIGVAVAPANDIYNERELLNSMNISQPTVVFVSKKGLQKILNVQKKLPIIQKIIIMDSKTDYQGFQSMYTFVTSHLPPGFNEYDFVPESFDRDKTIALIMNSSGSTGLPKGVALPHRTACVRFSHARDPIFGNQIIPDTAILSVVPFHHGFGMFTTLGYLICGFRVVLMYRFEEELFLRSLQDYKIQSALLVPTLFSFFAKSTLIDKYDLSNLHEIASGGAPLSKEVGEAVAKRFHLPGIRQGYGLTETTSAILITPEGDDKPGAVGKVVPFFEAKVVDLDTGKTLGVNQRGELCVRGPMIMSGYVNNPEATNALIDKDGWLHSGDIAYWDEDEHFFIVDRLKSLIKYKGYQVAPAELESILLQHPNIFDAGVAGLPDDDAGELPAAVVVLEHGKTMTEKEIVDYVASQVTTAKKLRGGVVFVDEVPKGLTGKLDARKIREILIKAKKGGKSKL
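Purified P. pyralis luciferase, 10 nM final, with Km-level 10 uM D-luciferin and 10 uM ATP in 50 mM Tris acetate pH 7.5, 10 mM Mg acetate, 0.01% Tween-20, 0.05% BSA; 6-point qHTS titration about 60 µM downward; luminescence read.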
SMN2 splice up = increases expression of the SMN2 splice variant; HEK293 SMN2-luciferase splicing reporter, luminescence, 30-36 h; 2.8% of 210,000 active; Potency, µM (top dose mostly 46.1 µM), actives largely listed as activators; further: nearly all actives have a fitted effect of over 55% in size
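HEK293 cells carry an SMN2 […]–luciferase reporter in which exon 7 inclusion puts luciferase in frame. Cells were plated 10-12 h before compound addition, then incubated 30-36 h at 37C. ONE-Glo luminescence was read; sodium butyrate at 4.5 mM final served as control.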
NPC1 promoter act = NPC1 promoter activation. Huh7 NPC1 promoter luciferase reporter, 24 h. Potency, µM (highest dose often 9.22 µM), most hits filed as activators. 2.4% of 320,000 active. AID 485313; further: nearly all actives have a fitted effect of over 60% in size
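Cells: Huh7 expressing luciferase under the NPC1 promoter, 1500/well. Seeded 2 h, compound added, incubated 24 h at 37 °C. Luciferase reagent, 10 min ambient, then luminescence.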
Numbers stand for hits; - = inactive; ? = inconclusive; . = no result shown; [ ] = dose if it differs, or a comment. The call rests on the fitted dose curve; in most records, active means well fitted curve in the direction sought with a large enough effect; inconclusive means small, poorly fitted or top-dose-only effect, or another doubt; inactive means no such curve, though single readings can be large; an effect the other way counts as inactive or inconclusive.

SMILES	p53 reactivator	ELG1 genotoxic	Rab9 prom act	FLuc counter	SMN2 splice up	NPC1 promoter act
O=c1[nH]c(=O)n([C@H]2C[C@H](O)[C@@H](CO)O2)cc1Br	-	-	-	-	10µM	-
O=C(CCCn1c(=O)c2cccn2c2ccccc21)NCCc1ccc(Cl)cc1	.	.	.	3.8µM	.	.
Cc1cccc(C(=O)O/N=C2\CCCc3ccccc32)c1	-	-	-	0.675µM	-	?
Cc1cc(C(=O)N/N=C/c2cccnc2)n[nH]1	-	-	-	-	.	-
COCCn1c(C)cc(C(=O)COC(=O)C23CC4CC(CC(O)(C4)C2)C3)c1C	-	?	0.355µM	1.51µM	?	0.355µM
Cc1cccc(N(Cc2ccccc2)C(=O)c2ccc(CS(C)(=O)=O)cc2)c1	-	-	-	-	.	-
O=C(N/N=C\c1ccc(S(=O)(=O)O)o1)c1ccc2c(c1)OCO2	-	-	-	?	.	-
COc1ccc(-c2cc(=O)c3ccccc3o2)cc1	-	21µM	2µM	6µM	10µM	2.5µM
COc1cccc(-c2csc(NC(=O)C3CC3)n2)c1	?	11.6µM	?	10.7µM	-	?
CCN(CC)C(=O)Cn1c(=O)n(Cc2ccc(C(=O)NCc3ccccc3Cl)cc2)c(=O)c2ccccc21	.	.	.	-	-	.
COCCOC(=O)c1[nH]c2c(c1C)C(=O)CC(c1ccccc1)C2 (configuration not stated)	?	-	-	-	-	-
Cc1cccc(OCC(=O)N(Cc2ccc(C(C)(C)C)cc2)Cc2ccco2)c1	.	.	.	-	-	.
CCOC(=O)C1=C(Cc2ccc(OC)cc2)C(=O)c2ccccc2C1=O	-	-	-	11µM	-	-
Cc1ccc(C(=O)CC2(O)C(=O)N(Cc3ccccc3)c3ccc(Br)cc32)cc1 (configuration not stated)	.	.	.	-	.	.
Cc1cc(OCc2cc(C(=O)N3CCCCCC3)no2)cc(C)c1Cl	?	?	2.51µM	13.5µM	.	2.82µM
CCC(C)c1ccccc1NC(=O)c1cc2cccc([N+](=O)[O-])c2[nH]1 (configuration not stated)	-	-	-	?	.	-
CCOc1cc(C2NC(=O)c3c(sc4c3CCN(C)C4)N2)ccc1OC(=O)c1ccccc1Cl (configuration not stated)	.	.	.	-	-	.
CC1(C(=O)NCCN2CCOCC2)C=CCN1C(=O)c1ccccc1 (configuration not stated)	?	-	-	24µM	?	-
CCN(CC)CC(=O)Nc1ccc2c(c1)Nc1ccccc1CC2	-	-	?	12µM	-	-
O=C(c1ccc(F)cc1)c1cc2ccccc2o1	?	?	-	10.7µM	.	?
Fc1ccc(NC2=NCCCCC2)cc1	-	-	-	-	-	-
N#C/C(=C\c1ccc(N2CCOCC2)o1)C(=O)Nc1ccc(O)cc1	-	?	-	5.4µM	16µM	-
CC(/C=C/C(=O)NO)=C\[C@@H](C)C(=O)c1ccc(N(C)C)cc1	.	.	.	.	1.4µM	.
Cc1cc(NS(=O)(=O)c2ccc(NC(=O)COc3ccc(Cl)cc3)cc2)nc(C)n1	.	.	.	?	-	.
C=C(C)COc1ccc2c(C)c(CCC(=O)N3C[C@H]4C[C@@H](C3)c3cccc(=O)n3C4)c(=O)oc2c1	-	-	-	-	.	-
SMILES	p53 reactivator	ELG1 genotoxic	Rab9 prom act	FLuc counter	SMN2 splice up	NPC1 promoter act
COc1ccc(Nc2nc(-c3cccs3)cs2)cc1	?	1.5µM	2µM	0.67µM	10µM	2.5µM
CCOC(=O)c1c(C)[nH]c(C(=O)CSc2nnc(CC(C)c3ccccc3)o2)c1C (configuration not stated)	-	-	-	-	-	-
CCCC(=O)Nc1ccc2c(c1)nc1n2CCOC1	-	-	-	-	-	-
COc1ccc(NC(=O)N2CC[C@@]3(CCCNC3)C2)cc1	.	.	.	.	-	.
Cc1nc(Cl)sc1C(=O)Nc1ccccc1	-	-	-	-	-	-
COC(=O)Cn1ncc2c(C)n(Cc3ccccc3)c(C)c2c1=O	-	20.6µM	?	12µM	17.8µM	?
CCCOc1ccc(-c2nc(N3CCN(C)CC3)c3ccccc3n2)cc1	?	?	3.16µM	4.78µM	.	?
Fc1cc(Br)ccc1Nc1c2c(nc3nc(-c4cccs4)nn13)CCCC2	.	.	.	-	.	.
O=C(CSc1nnc(-c2ccc(F)cc2)o1)N1CCCC1	-	?	?	?	.	?
O=C(Nc1ccccc1C(=O)NC(Cc1ccccc1)C(=O)O)c1ccco1 (configuration not stated)	-	-	-	-	.	-
Cc1ccc(NC(=O)Cc2nc(CSc3nnc(-c4ccc5c(c4)OCO5)o3)cs2)cc1	-	-	?	8.49µM	-	?
CCCCc1nnc(NC(=O)c2oc3ccc(OC)cc3c2C)s1	-	-	-	-	.	-
CCn1c(C(=O)N2CCC(C(=O)NCCc3ccc(OC)cc3OC)CC2)cc2sccc21	.	.	.	-	-	.
N=C1/C(=C\c2ccc(OC(=O)c3ccco3)cc2)C(=O)N=C2SC=NN12	-	-	-	15µM	?	-
CCNc1ccc(-c2nc(-c3ccco3)no2)cc1[N+](=O)[O-]	.	.	.	15µM	.	.
Cc1ccsc1CN(C)C(=O)C1CCC(=O)N(CCc2cccc(F)c2)C1 (configuration not stated)	?	?	-	15µM	.	?
CC1=NN(C(N)=S)C(=O)C1N=Nc1ccccc1C (configuration not stated)	-	-	-	21µM	?	-
O=C(Nc1ccccc1F)C(=O)Nc1cccc2ccccc12	.	?	2.8µM	?	.	?
CCC(=O)N(Cc1cc2ccccc2[nH]c1=O)C(C)C	-	23µM	-	-	-	-
COc1cc(Nc2nc3ccccc3c3nnc(C)n23)cc(OC)c1	.	.	.	-	.	.
COc1ccc(-c2noc(-c3ccccc3C(=O)Nc3cccnc3)n2)cc1	-	-	-	13.5µM	-	-
COC(=O)C(NC(=O)CCc1c(C)nc2c(-c3ccccc3)c(C)nn2c1C)C(C)C (configuration not stated)	.	.	.	-	-	.
Cc1ccc(-c2nc3ccccc3nc2NN)cc1	-	8.2µM	?	1.3µM	.	-
Cc1nc(Nc2ccccc2)sc1C(=O)Nc1ccccc1	-	?	?	?	.	?
CN(C)c1ccc(C(CNC(=O)c2ccccc2Cl)N2CCCC2)cc1 (configuration not stated)	.	.	.	-	.	.
N#Cc1ccc(-c2cn3c(n2)SCC3)cc1	-	?	?	19µM	.	?
Cc1cc(NC(=O)/C=C/c2ccccc2Cl)n(-c2nc3ccccc3[nH]2)n1	?	-	2µM	1.3µM	11µM	?
